From article PMC7862700, “An all-to-all approach to the identification of sequence-specific readers for epigenetic DNA modifications on cytosine”

Tests used:
Experiment in all cases: DAPPL (digital affinity profiling via proximity ligation, sequencing); 10 mM Tris-HCl pH 7.5, 50 mM NaCl, 1 mM DTT, 4% glycerol, room temperature, 30 min; GST-TFs on glutathione beads, 16-mer random dsDNA library, 0.1% formaldehyde crosslink after washing; high values mean tight binding
FLI1 = molecular target: T1, FLI1 (Homo sapiens, UniProt Q01543 1-452); details: protein: recombinant; tags: N-terminal GST; dsDNA, one strand shown
T1 sequence: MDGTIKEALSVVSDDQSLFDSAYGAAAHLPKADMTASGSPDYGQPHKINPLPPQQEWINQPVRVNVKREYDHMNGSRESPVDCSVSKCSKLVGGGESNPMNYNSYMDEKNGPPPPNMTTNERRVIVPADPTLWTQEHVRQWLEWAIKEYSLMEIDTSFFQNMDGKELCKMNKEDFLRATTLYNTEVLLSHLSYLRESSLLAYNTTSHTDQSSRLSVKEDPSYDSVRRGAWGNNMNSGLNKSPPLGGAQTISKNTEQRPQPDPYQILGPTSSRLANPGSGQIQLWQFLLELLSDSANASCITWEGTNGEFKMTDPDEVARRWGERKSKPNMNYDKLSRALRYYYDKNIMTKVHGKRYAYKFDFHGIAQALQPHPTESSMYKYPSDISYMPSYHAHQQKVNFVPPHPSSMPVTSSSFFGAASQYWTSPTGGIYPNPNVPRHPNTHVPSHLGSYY
Summary of the method: (§1)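 Human transcription factors carrying a GST fusion were produced in yeast, bound to glutathione beads, tagged with DNA barcodes and pooled together with a tag-only sample. Each pool was held with 200 nmole of a random double-stranded 16-mer DNA library in Tris/NaCl/DTT/glycerol buffer for 30 min at room temperature, then washed, crosslinked in 0.1% formaldehyde, proximity-ligated with BsaI/T4 ligase (1 h, 37 °C), PCR-amplified and sequenced on an Illumina NextSeq500. Binding signal is the read frequency of each hexamer for a given factor divided by its frequency in the tag-only sample.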

ELK1 = molecular target: T2, ELK1 (Homo sapiens, UniProt P19419 1-428); details: protein: recombinant; tags: N-terminal GST; dsDNA, one strand shown
T2 sequence: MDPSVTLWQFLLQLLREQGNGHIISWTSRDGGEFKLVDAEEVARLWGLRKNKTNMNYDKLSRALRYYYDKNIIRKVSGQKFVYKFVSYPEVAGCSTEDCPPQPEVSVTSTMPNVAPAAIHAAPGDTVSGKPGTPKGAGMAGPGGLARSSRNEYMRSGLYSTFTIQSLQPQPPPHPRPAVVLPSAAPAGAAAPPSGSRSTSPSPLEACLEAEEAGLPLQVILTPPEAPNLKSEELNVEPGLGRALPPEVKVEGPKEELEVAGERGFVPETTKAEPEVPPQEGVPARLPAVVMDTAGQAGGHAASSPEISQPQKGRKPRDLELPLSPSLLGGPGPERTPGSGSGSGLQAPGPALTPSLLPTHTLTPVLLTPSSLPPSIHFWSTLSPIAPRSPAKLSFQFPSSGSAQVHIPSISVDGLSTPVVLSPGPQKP
Summary of the method: as §1

GABPA = molecular target: T3, GABPA (Homo sapiens, UniProt Q06546 1-454); details: protein: recombinant; tags: N-terminal GST; dsDNA, one strand shown
T3 sequence: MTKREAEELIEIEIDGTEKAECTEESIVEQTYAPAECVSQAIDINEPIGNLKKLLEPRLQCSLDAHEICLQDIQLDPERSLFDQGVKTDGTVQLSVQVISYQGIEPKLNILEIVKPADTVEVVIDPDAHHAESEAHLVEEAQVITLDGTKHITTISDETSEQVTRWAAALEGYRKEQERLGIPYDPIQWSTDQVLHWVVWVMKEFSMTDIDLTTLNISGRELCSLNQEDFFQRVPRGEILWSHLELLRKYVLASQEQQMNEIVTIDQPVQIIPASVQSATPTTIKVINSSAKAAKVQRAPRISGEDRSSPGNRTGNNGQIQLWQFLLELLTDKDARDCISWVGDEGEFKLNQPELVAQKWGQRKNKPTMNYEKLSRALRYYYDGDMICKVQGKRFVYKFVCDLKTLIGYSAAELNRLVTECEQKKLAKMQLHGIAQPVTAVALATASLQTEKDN
Summary of the method: as §1

ERG = molecular target: T4, ERG (Homo sapiens, UniProt P11308 1-479); details: protein: recombinant; tags: N-terminal GST; dsDNA, one strand shown
T4 sequence: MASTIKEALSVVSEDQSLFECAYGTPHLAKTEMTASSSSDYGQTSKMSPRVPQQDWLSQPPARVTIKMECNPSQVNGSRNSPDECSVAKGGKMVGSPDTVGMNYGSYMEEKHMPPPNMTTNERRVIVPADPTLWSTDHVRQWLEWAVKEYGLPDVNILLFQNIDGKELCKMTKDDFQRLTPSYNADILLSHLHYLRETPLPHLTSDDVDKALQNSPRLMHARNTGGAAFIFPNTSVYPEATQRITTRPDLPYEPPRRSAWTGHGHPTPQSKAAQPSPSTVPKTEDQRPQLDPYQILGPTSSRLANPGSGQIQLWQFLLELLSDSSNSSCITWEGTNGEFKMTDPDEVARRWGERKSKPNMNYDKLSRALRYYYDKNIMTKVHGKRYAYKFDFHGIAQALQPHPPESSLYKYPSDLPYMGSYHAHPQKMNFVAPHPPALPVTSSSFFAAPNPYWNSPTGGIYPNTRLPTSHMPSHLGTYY
Summary of the method: as §1

ELF1 = ELF1 (Homo sapiens, UniProt P32519 1-619); details: protein: recombinant; tags: N-terminal GST; dsDNA, one strand shown
ELF1, sequence (P32519 whole entry): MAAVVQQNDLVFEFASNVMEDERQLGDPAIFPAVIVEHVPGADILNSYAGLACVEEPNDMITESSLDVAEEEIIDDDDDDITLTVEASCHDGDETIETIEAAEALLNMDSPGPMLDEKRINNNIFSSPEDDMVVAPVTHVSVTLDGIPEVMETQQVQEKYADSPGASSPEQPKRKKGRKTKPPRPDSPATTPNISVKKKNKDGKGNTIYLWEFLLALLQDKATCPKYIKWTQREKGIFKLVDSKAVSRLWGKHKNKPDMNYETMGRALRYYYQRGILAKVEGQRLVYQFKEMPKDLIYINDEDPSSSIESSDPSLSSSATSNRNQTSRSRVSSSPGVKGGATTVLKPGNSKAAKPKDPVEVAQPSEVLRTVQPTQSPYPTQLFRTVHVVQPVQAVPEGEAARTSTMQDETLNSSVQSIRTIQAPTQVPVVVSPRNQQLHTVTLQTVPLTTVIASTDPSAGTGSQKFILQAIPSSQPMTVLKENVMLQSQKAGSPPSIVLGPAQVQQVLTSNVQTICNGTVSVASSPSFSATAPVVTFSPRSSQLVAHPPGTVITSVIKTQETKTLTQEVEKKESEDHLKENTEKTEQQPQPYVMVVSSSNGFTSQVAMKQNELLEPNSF
Summary of the method: as §1

EHF = molecular target: T5, EHF (Homo sapiens, UniProt Q9NZC4 1-300); details: protein: recombinant; tags: N-terminal GST; dsDNA, one strand shown
T5 sequence: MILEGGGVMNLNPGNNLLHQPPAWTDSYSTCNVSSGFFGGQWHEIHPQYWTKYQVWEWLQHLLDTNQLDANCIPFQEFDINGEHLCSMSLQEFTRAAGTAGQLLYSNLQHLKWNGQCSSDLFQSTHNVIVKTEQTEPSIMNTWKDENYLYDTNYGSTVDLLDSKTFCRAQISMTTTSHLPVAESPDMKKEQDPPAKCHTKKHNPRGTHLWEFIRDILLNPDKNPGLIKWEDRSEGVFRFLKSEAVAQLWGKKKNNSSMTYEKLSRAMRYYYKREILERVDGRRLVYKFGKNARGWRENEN
Summary of the method: as §1

SPI1 = SPI1 (Homo sapiens, UniProt P17947 1-270); details: protein: recombinant; tags: N-terminal GST; dsDNA, one strand shown
Summary of the method: as §1

SPIB = SPIB (Homo sapiens, UniProt Q01892 1-262); details: protein: recombinant; tags: N-terminal GST; dsDNA, one strand shown
SPIB, sequence (Q01892 whole entry): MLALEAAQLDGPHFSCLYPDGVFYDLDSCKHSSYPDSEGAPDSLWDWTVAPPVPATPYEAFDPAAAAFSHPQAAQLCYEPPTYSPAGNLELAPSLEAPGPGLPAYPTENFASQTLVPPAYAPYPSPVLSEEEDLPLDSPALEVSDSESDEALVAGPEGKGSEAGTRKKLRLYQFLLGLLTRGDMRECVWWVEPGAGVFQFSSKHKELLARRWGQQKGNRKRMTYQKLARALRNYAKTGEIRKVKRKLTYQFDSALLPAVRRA
Summary of the method: as §1

ELK3 = molecular target: T6, ELK3 (Homo sapiens, UniProt P41970 1-407); details: protein: recombinant; tags: N-terminal GST; dsDNA, one strand shown
T6 sequence: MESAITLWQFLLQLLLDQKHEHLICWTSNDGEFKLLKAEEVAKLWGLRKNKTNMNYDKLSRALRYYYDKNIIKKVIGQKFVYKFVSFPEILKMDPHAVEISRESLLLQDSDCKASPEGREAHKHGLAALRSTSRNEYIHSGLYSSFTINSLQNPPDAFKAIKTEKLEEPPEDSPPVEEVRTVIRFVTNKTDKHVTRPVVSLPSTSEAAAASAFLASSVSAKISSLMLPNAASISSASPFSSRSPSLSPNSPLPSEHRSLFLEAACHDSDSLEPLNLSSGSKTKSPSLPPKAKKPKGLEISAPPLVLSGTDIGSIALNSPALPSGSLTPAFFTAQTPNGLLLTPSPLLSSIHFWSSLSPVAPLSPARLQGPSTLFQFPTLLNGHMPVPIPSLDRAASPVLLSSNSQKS
Summary of the method: as §1

FEV = molecular target: T7, FEV (Homo sapiens, UniProt Q99581 1-238); details: protein: recombinant; tags: N-terminal GST; dsDNA, one strand shown
T7 sequence: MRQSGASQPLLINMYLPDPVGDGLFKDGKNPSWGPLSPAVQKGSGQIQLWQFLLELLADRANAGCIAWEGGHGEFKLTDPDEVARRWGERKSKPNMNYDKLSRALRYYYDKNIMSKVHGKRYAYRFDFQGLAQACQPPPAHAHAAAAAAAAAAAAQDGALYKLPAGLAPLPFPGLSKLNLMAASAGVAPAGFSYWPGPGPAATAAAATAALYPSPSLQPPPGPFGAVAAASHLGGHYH
Summary of the method: as §1

ETV5 = ETV5 (Homo sapiens, UniProt P41161 1-510); details: protein: recombinant; tags: N-terminal GST; dsDNA, one strand shown
ETV5, sequence (P41161 whole entry): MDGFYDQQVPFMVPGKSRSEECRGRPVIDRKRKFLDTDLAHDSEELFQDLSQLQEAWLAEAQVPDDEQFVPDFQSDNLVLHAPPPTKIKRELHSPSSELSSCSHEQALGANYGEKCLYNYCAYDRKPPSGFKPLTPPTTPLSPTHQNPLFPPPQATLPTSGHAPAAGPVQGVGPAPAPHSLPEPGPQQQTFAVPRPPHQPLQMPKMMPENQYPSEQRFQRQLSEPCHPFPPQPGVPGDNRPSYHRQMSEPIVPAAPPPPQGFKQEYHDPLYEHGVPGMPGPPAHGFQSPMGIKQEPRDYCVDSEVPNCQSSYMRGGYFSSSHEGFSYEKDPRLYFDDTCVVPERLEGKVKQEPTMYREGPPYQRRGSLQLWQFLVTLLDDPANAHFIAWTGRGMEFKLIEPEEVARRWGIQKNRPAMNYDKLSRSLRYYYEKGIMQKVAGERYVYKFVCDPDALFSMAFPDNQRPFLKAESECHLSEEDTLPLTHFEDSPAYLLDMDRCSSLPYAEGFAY
Summary of the method: as §1

HSF1 = HSF1 (Homo sapiens, UniProt Q00613 1-529); details: protein: recombinant; tags: N-terminal GST; chain copies: 3; dsDNA, one strand shown
HSF1, sequence (Q00613 whole entry): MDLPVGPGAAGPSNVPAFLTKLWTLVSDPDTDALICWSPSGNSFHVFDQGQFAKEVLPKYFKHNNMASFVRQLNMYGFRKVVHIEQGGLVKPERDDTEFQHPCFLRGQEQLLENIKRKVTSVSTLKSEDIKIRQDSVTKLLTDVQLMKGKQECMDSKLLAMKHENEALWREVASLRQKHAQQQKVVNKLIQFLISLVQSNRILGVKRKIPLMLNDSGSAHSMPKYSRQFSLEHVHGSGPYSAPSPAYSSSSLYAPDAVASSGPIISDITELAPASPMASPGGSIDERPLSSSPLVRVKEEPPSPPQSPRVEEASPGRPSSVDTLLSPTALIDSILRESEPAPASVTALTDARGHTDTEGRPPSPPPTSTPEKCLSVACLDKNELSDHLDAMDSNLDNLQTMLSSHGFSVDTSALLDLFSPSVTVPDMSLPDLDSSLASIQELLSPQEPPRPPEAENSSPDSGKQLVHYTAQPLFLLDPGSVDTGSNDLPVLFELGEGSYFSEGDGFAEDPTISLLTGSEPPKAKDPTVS
Summary of the method: as §1

SPIC = molecular target: T8, SPIC (Homo sapiens, UniProt Q8N5J4 1-248); details: protein: recombinant; tags: N-terminal GST; dsDNA, one strand shown
T8 sequence: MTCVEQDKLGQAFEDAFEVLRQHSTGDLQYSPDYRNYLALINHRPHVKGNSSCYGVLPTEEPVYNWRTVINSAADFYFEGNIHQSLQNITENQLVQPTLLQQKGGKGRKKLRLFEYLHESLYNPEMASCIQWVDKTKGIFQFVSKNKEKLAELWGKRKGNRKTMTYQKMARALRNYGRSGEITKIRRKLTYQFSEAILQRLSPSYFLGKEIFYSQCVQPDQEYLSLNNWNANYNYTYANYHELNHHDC
Summary of the method: as §1

ELF4 = ELF4 (Homo sapiens, UniProt Q99607 1-663); details: protein: recombinant; tags: N-terminal GST; dsDNA, one strand shown
ELF4, sequence (Q99607 whole entry): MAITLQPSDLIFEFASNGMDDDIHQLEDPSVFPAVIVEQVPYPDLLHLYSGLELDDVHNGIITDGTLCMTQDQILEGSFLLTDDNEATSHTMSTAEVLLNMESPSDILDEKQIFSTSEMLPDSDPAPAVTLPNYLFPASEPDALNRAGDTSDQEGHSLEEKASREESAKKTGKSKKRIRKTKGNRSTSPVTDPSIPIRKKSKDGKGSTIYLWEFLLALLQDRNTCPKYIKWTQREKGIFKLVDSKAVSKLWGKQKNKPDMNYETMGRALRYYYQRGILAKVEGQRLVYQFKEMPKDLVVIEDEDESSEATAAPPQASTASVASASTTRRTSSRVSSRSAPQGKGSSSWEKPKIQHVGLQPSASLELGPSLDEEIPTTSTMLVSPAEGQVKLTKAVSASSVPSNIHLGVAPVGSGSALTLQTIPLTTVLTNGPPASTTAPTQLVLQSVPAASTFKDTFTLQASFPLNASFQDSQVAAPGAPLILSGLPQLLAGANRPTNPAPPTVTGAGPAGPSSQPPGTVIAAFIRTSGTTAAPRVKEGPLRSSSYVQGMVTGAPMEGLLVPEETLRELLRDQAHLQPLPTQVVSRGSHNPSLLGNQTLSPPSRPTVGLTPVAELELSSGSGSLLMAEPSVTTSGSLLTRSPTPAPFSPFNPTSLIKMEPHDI
Summary of the method: as §1

ELK4 = molecular target: T9, ELK4 (Homo sapiens, UniProt P28324-2 1-405); details: protein: recombinant; tags: N-terminal GST; dsDNA, one strand shown
T9 sequence: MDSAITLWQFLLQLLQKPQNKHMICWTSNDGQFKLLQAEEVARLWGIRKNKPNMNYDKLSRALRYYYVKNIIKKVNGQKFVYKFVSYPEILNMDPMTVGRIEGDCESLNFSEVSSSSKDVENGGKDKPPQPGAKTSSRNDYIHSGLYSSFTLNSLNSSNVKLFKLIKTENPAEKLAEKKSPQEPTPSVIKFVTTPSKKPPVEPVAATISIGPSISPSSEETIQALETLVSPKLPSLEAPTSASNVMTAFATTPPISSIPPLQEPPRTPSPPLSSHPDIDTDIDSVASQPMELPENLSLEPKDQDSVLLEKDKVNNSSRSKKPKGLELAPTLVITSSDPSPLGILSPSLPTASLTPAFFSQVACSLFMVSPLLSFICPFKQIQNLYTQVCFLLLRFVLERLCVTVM
Summary of the method: as §1

ETV2 = molecular target: T10, ETV2 (Homo sapiens, UniProt O00321 1-342); details: protein: recombinant; tags: N-terminal GST; dsDNA, one strand shown
T10 sequence: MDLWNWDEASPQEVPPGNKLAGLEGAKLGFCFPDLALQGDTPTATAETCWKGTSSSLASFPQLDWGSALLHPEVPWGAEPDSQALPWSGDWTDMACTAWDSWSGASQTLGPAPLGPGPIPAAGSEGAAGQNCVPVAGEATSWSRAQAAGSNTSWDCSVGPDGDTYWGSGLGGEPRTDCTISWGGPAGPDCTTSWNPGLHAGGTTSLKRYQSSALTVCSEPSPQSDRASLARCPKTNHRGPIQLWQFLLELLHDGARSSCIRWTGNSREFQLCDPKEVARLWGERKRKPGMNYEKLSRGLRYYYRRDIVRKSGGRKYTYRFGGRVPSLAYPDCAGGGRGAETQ
Summary of the method: as §1

ELF3 = molecular target: T11, ELF3 (Homo sapiens, UniProt P78545 1-371); details: protein: recombinant; tags: N-terminal GST; dsDNA, one strand shown
T11 sequence: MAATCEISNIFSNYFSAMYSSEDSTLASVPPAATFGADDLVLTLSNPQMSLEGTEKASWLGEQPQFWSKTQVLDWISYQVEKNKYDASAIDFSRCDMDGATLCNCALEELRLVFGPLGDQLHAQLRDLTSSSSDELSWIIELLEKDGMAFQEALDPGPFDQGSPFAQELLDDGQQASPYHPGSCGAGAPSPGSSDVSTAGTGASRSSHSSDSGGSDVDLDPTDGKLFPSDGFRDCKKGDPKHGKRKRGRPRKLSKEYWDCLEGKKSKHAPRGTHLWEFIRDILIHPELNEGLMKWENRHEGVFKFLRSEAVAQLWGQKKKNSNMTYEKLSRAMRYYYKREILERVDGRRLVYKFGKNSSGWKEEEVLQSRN
Summary of the method: as §1

CRX = CRX (Homo sapiens, UniProt O43186 1-299); details: protein: recombinant; tags: N-terminal GST; dsDNA, one strand shown
CRX, sequence (O43186 whole entry): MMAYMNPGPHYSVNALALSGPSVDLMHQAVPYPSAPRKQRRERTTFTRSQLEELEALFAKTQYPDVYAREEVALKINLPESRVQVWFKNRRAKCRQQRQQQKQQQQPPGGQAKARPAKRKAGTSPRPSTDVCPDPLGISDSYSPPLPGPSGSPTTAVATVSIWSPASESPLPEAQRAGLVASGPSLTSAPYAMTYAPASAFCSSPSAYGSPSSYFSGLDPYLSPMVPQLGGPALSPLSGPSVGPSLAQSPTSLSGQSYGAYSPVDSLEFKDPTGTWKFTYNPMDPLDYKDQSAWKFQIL
Summary of the method: as §1

ETV1 = ETV1 (Homo sapiens, UniProt P50549 1-477); details: protein: recombinant; tags: N-terminal GST; dsDNA, one strand shown
ETV1, sequence (P50549 whole entry): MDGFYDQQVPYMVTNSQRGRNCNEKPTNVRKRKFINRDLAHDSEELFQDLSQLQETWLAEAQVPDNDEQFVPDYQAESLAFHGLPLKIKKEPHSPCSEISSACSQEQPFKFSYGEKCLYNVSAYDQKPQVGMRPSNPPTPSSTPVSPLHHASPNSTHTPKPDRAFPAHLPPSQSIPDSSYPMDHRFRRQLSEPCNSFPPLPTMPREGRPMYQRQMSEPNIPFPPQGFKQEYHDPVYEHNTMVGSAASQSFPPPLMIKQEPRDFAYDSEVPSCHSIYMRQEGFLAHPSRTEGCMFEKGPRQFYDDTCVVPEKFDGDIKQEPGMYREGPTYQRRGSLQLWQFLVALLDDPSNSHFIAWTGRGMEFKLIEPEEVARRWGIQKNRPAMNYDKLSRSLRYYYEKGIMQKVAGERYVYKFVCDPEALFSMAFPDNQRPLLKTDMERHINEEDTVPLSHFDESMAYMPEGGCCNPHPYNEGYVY
Summary of the method: as §1

## CACATT
FLI1
  binding signal: 1.3 fold enrichment (6-mer frequency, TF over GST control)
ELK1
  binding signal: 1.16 fold enrichment (6-mer frequency, TF over GST control)
GABPA
  binding signal: 1.2 fold enrichment (6-mer frequency, TF over GST control)
ERG
  binding signal: 1.15 fold enrichment (6-mer frequency, TF over GST control)
ELF1
  binding signal: 1.21 fold enrichment (6-mer frequency, TF over GST control)
EHF
  binding signal: 1.23 fold enrichment (6-mer frequency, TF over GST control)
SPI1
  binding signal: 1.14 fold enrichment (6-mer frequency, TF over GST control)
SPIB
  binding signal: 1.12 fold enrichment (6-mer frequency, TF over GST control)
ELK3
  binding signal: 1.13 fold enrichment (6-mer frequency, TF over GST control)
FEV
  binding signal: 1.18 fold enrichment (6-mer frequency, TF over GST control)
ETV5
  binding signal: 1.19 fold enrichment (6-mer frequency, TF over GST control)
HSF1
  binding signal: 1.14 fold enrichment (6-mer frequency, TF over GST control)
SPIC
  binding signal: 1.26 fold enrichment (6-mer frequency, TF over GST control)
ELF4
  binding signal: 1.16 fold enrichment (6-mer frequency, TF over GST control)
ELK4
  binding signal: 1.13 fold enrichment (6-mer frequency, TF over GST control)
ETV2
  binding signal: 1.28 fold enrichment (6-mer frequency, TF over GST control)
ELF3
  binding signal: 1.43 fold enrichment (6-mer frequency, TF over GST control)
CRX
  binding signal: 1.06 fold enrichment (6-mer frequency, TF over GST control)
ETV1
  binding signal: 1.28 fold enrichment (6-mer frequency, TF over GST control)
